GRP78 ERSR act – induces the endoplasmic reticulum stress response in human glioma cells; U87-MG GRP78 promoter luciferase reporter, 16 h; Potency, µM, for inactives: at the highest dose activation, most hits filed as activators; 420,000 compounds, 0.02% hits; also: series mostly up to about 76 µM; % of control where 0% means no effect; nearly all actives have a fitted effect of over 35% in size
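ERSR induction read as luciferase luminescence (Bright-Glo, 10 min at room temperature) in stably transfected human U87-MG glioma cells exposed to compounds for 16 h, using GRP78 as sensor.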
TDP43 rescue – TDP-43 toxicity inhibition in yeast; 410,000 compounds, 1.8% hits; TDP-43 expressing yeast growth rescue, BacTiter-Glo, 24 h; Potency, µM (top dose mostly 46.1 µM), without a hit: at the top dose growth rescue (activation), actives largely listed as activators; also: % of control where 0% means no effect; nearly all actives have a fitted effect of over 50% in size
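Galactose-induced TDP-43 yeast, OD600=0.02, compound pinned; 24 hr, 30 deg C; BacTiter-Glo luminescence for growth. Inhibitors of TDP-43 toxicity read as activators.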
aSyn yeast inh – alpha-synuclein toxicity inhibition in yeast | Yeast expressing alpha-synuclein, growth rescue, BacTiter-Glo, 24 h | Potency, µM (titrated, usually from 46.1 µM), for the others: at the highest dose growth rescue (activation), usual class: activators | 370,000 compounds, 0.14% hits | AID 652106; also: % of control where 0% means no effect; nearly all actives have a fitted effect of over 65% in size
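Screening used galactose-induced yeast with toxic alpha-synuclein levels, exposed to compound for 24 hr at 30 deg C. Cell growth, read with BacTiter-Glo luminescence, gave the measured signal.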
FUS yeast rescue – FUS proteinopathy suppression in yeast | S. cerevisiae FUS-expressing, growth rescue, OD600, 24 h | Potency, µM (top dose mostly 76.6 µM), actives largely listed as activators | 390,000 compounds, 0.24% hits | AID 1347120;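 also: plate controls were DMSO vehicle for no effect and reference control for full effect; nearly all actives have a fitted effect of over 55% in size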
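FUS-expressing yeast, raffinose-pregrown, induced in 2% galactose minimal medium at OD 0.005; compounds in a dilution series, 24hr at 30C. Growth restoration read as absorbance at 600 nm. CP55940 positive control, DMSO negative.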
MBNL1 CUG block – blocks human MBNL1 binding to CUG repeat RNA; Q9NR56; Potency, µM (highest dose often 57.5 µM), for the others: at the highest dose activity change, negative = inhibition, hits mostly inhibitors; 280,000 compounds, 0.036% hits; TR-FRET MBNL1-His/biotin-(CUG)12 binding, 665/545 ratio; active = well fitted inhibition curve with a large enough effect in the signal ratio, with a control signal flat, not every such curve was filed as active; inconclusive = small, poorly fitted or top-dose-only effect, or effect the other way, or a change in a side signal; inactive = no such curve, though single readings can be large or run the other way; the % refers to the signal ratio; also: % is scaled to controls: 0 for no effect and ±100 for the full control effect
Target sequence (Q9NR56 whole entry, looked up): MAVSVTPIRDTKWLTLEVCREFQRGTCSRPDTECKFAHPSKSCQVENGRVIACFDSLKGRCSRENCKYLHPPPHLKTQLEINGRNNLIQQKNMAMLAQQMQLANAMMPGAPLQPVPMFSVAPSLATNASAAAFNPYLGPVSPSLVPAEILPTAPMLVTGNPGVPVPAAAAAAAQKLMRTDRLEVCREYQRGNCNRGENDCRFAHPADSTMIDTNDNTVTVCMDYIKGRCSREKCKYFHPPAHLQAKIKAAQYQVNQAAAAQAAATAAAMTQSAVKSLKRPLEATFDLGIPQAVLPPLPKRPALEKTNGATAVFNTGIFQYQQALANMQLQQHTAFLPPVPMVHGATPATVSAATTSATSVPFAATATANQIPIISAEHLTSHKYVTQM
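Ratiometric TR-FRET (665 over 545 nm, excitation 340 nm) tracks disruption of MBNL1-His/biotin-(CUG)12 complex after 60 min at room temperature, with compounds at 92 nM to 58 uM final.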
Abeta rescue – A-beta toxicity reversal in yeast. 410,000 compounds, 0.063% hits. yeast expressing A-beta42, growth rescue, OD600, 48 h; response scale: 0% DMSO, 100% iron-clioquinol control. Potency, µM (doses to about 46.1 µM), actives largely listed as activators; also: nearly all actives have a fitted effect of over 55% in size
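Growth rescue measured by 600 nm absorbance after 48 h yeast culture at 30 C with compound. Values normalized between DMSO and an equimolar ferric chloride plus clioquinol control.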
Starred values were filed as active, the others as inactive; i = inactive; ? = inconclusive; / = no result given; [ ] = dose if it differs, or a comment. The list is not random: actives were taken first. Their share in the collection is about 2%. Unless noted, calls follow the shape of the dose curve; as a rule, active = well fitted curve in the direction sought with a large enough effect; inconclusive = small, poorly fitted or top-dose-only effect, or another doubt; inactive = no such curve, though single readings can be large; an effect the other way counts as inactive or inconclusive. Potency is read from the fitted curve at half-maximal effect.

SMILES | GRP78 ERSR act | TDP43 rescue | aSyn yeast inh | FUS yeast rescue | MBNL1 CUG block | Abeta rescue
NS(=O)(=O)c1ccc(CCNC(=O)C2CCN(S(=O)(=O)c3ccccc3)CC2)cc1 | 6% | 13%[9.22 µM] | 0% | i | -1% | i
CC(=O)O[C@@H]1C(=O)O[C@H]2[C@@H]1OC(=O)[C@@H]2OC(C)=O | -5% | / | / | / | / | /
O=C(NCc1nc2ccccc2[nH]1)C1=C[C@@H](C2CCCCC2)C[C@@H](OCc2ccc(CO)cc2)O1 | -4% | 21% | 5% | 32µM* | 7% | i
CC(=O)c1ccc(Sc2nnnn2-c2ccccc2)c([N+](=O)[O-])c1 | -14% | 20µM* | -19% | i | / | i
CCC(=O)N[C@@H]1c2ccccc2C2(CCN(Cc3[nH]c4c(Cl)cccc4c3C)CC2)[C@H]1OC | -1% | / | / | / | / | /
COc1ccc([C@H]2CC(=O)C=C(c3cccc(CO)c3)C2)cc1OC | -5% | 18% | 5% | i | / | i
Cc1ccc(/C(N)=N/OC(=O)c2ccc3ccccc3c2)cc1 | 14% | 1.3µM* | -44% | i | -2% | i
Cc1cc(C)c(S(=O)(=O)NCCn2ccc3ccccc32)c(C)c1 | 20% | 13µM* | ? | i | -2% | ?
COCCCN1C(=O)[C@H](CC(=O)N2CCCCC2)[C@]2(C(=O)OC)CCCCC=C12 | / | / | / | i | / | /
COc1cc(=O)n2c(c1C(=O)NCc1ccco1)CCN(Cc1cc3ccccc3[nH]1)CC2 | -8% | / | / | / | / | /
CSc1ccc(Cn2c(C)c(C(=O)NCc3ccc4c(c3)OCO4)sc2=O)cc1 | 1% | 20µM* | -7% | i | / | ?
O=C1C2ON(c3ccccc3)C(c3ccccn3)C2C(=O)N1c1ccc(Br)cc1 (configuration not stated) | 0% | 13µM* | 26% | i | 0% | ?
CC1(C)C=Cc2ccc(O)c(C(=O)/C=C/c3ccccc3)c2O1 | / | / | / | i | / | /
COc1ccc(CN2C(=O)C(CC(=O)NC3CCCCC3)CC(C(=O)N(C)C)=C2C)cc1 (configuration not stated) | -2% | -4% | 3.5µM* | i | / | i
CC(=O)NNC(=S)NC(=O)c1ccc(C)cc1 | 2% | 1% | 2% | i | ? | i
COc1cccc(CNc2ccc([N+](=O)[O-])cc2C)c1 | -2% | 16µM* | 6% | i | 24% | i
Cc1cccn2c(=O)c3cc(C(=O)N4CCCC(C)C4)sc3nc12 (configuration not stated) | 5% | ? | 6% | i | ? | i
CCCCCC(=O)NNC(=S)NC(=O)c1cccc([N+](=O)[O-])c1 | -5% | ? | 16µM* | / | ? | ?
O=C(c1ccc(N2CCCC2=O)cc1)N1CCN(c2ccccc2Cl)CC1 | 1% | 16µM* | 5%[1.84 µM] | i | / | i
CN(Cc1ccccc1)C(=O)COC(=O)c1ccc2ccccc2n1 | 3% | 15% | 3% | i | ? | i
Cc1c(C=O)c2ccccn2c1C(=O)c1ccccc1 | -2% | ? | 18µM* | i | 13% | i
C=CCN1C(=O)[C@@H](CC(=O)NCC2CCCCC2)[C@]2(C(=O)OCC)CCCCC/C=C/12 | / | / | / | i | / | /
Cn1cc(C(=O)N2CCN(c3cccc(C(F)(F)F)c3)CC2)c2c3ccccc3n(C)c2c1=O | -9% | 28µM* | / | ? | / | i
COc1ccc(NC(=O)N(C)C[C@H]2Oc3c(NC(=O)c4ccncc4)cccc3C(=O)N([C@H](C)CO)C[C@@H]2C)cc1 | -4% | -3% | -3% | i | / | i
CCC(CC)COC(=O)C(C#N)c1nc2ccccc2nc1N1CCOCC1 (configuration not stated) | -2% | 20µM* | 6% | i | 3% | i
SMILES | GRP78 ERSR act | TDP43 rescue | aSyn yeast inh | FUS yeast rescue | MBNL1 CUG block | Abeta rescue
Cc1cccc(C(=O)NCc2nc(-c3cccc(NC(=O)C4CCCN(C)C4)c3)oc2C)n1 (configuration not stated) | -2% | / | / | / | / | /
O=C1[C@H]2[C@H](C=CC[C@H]2C(=O)N2CCN(c3ccccc3)CC2)CCN1Cc1ccccc1 | -3% | 28µM* | ? | i | / | i
C#CCNC(=O)C[C@@H]1C[C@]2(C(=O)OCC)CCC3=C2N(CCC3)C1=O | / | / | / | i | / | /
CCCOC(=O)c1cccc(Nc2nc(-c3cccnc3)nc3ccccc23)c1 | -9% | 22µM* | 10% | i | -13% | i
COc1ccc(C2NC(=S)N3C(c4ccc(OC)c(OC)c4)NC(=S)N23)cc1OC (configuration not stated) | -2% | / | / | / | / | /
CCCSc1nc(N2CCOCC2)c2c(c1C#N)CCCC2 | -5% | ? | 2% | i | 9% | i
COc1ccc(OC)c(-c2ccnc(-n3ncc(C(=O)NC(C)(C)CO)c3C3CC3)n2)c1 | 1% | / | / | / | / | /
Cc1ccc(C(=O)OCc2cc(=O)n3c(C)csc3n2)s1 | 9% | 22µM* | -2% | i | / | i
COc1ccc(-c2noc(N3CCC(C(=O)N4CCN(c5ccccc5OC)CC4)CC3)n2)cc1 | -5% | 28µM* | / | ? | / | i
COc1cc(C#N)ccc1OCC(=O)Nc1ccc(C)c(S(=O)(=O)N2CCOCC2)c1 | 0% | 9% | 1% | i | -8% | i
CC(=O)Nc1ccc(S(=O)(=O)N2CCN(S(=O)(=O)c3ccccc3)CC2)cc1 | 0% | 6% | 1% | i | -5% | i
O=C(Nc1ccc2snnc2c1)N1CCSCC1 | -1% | 8% | -13% | i | 5% | i
O=C(Nc1ccc2c(c1)OCO2)c1cc(C2CCCN(C(=O)CCc3ccccc3)C2)on1 (configuration not stated) | 5% | 22µM* | -4% | ? | / | i
O=C(c1nc2ncccn2n1)N1CCOc2ccc(C(O)C(c3ccccc3)c3ccccc3)cc2C1 (configuration not stated) | 2% | / | / | / | / | /
Cc1cc(C)c2sc(NNC(=O)c3ccc(S(=O)(=O)N4CCc5ccccc5C4)cc3)nc2c1 | -7% | 7.9µM* | 5% | ? | 38% | i
COc1cc(C)c(CN2C[C@H](Sc3ccccn3)C[C@H]2C(=O)N(C)C)cc1C | -2% | / | / | / | / | /
C/C(=N\NC(=O)c1ccc(Cl)c(Cl)c1)c1ccccn1 | -4% | 7.1µM* | 4µM* | i | 7% | i
CC(C)(C)c1ccc(Cn2cnc3c(cnn3C(C)(C)C)c2=O)cc1 | -4% | / | / | / | / | /
CN(C)c1nc(-c2ccccn2)nnc1-c1ccccc1 | -4% | 26% | ? | i | 6% | i
O=C(CSc1nnc(-c2ccc(Cl)cc2)n1Cc1ccco1)Nc1ccc(S(=O)(=O)Nc2nccs2)cc1 | / | / | / | i | / | /
O=C(Nc1ccccc1C(=O)NCc1ccccc1)c1ccccc1Br | 0% | 17% | -27% | i | -8% | i

Assay outcomes (PubChem BioAssay)
